Reference: PubChem BioAssay (NCATS)
Inconclusive results are not listed. Active and inactive are the calls of the source. The call rests on the fitted dose curve; in most records, active means well fitted inhibition curve with a large enough effect; inconclusive means small, poorly fitted or top-dose-only effect; inactive means no such curve, though single readings can be large or run the other way.

Test: qHTS assay for measurement of the activity of small molecule inhibitors on Zika virus induced Caspase-3 activity in human iPSC derived neural progenitor cells (hNPCs) (AID 1224857); further: % of control where 0% means no effect; nearly all actives have a fitted effect of over 65% in size
Settings: hNPCs ZIKV-induced caspase-3/7, Caspase-Glo luminescence, 6 h; series mostly up to 45.7 µM; activity change, negative = inhibition: at the top concentration
Method in brief: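 After overnight (16–20 h) culture at 350 cells/well, hNPCs get compound, then ZIKV 2 FFU/cell one hour later. Six hours on, Caspase-Glo 3/7 is added and luminescence measured.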
In the case of `CCCCCCCCCCCCCCCCCC(=O)OCC(O)CO` (stereo unspecified), the “activity change, negative = inhibition” value is reported as -24.5% (inactive).
With `COc1ccc(CN2CCN(C(c3ccc(F)cc3)c3ccc(F)cc3)CC2)c(OC)c1OC` the “activity change, negative = inhibition” value was 6.51% (inactive).
With `CCN(CC)C(=O)/C(C#N)=C/c1cc(O)c(O)c([N+](=O)[O-])c1` the “activity change, negative = inhibition” value was 6.27% (inactive).
In the case of `C/C=C(/C(=C/C)c1ccc(O)cc1)c1ccc(O)cc1`, the “activity change, negative = inhibition” value is reported as -12.4% (inactive).
For `Cc1ncc(CSSCc2cnc(C)c(O)c2CO)c(CO)c1O`, the “activity change, negative = inhibition” value was 3.19% (inactive).
With `CC1(C)O[C@@H]2C[C@H]3[C@@H]4CCC5=CC(=O)CC[C@]5(C)[C@@]4(F)[C@@H](O)C[C@]3(C)[C@]2(C(=O)CCl)O1` the “activity change, negative = inhibition” value was 9.43% (inactive).
For `CC(=O)[C@H]1CC[C@H]2[C@@H]3C[C@H](C)C4=CC(=O)CC[C@]4(C)[C@H]3[C@@H](O)C[C@]12C`, the “activity change, negative = inhibition” value was 9.25% (inactive).
For `O=C1OCCN1/N=C/c1ccc([N+](=O)[O-])o1`, the “activity change, negative = inhibition” value was -12.2% (inactive).
With `C[C@@H]1C[C@H]2[C@@H]3CCC4=CC(=O)C=C[C@]4(C)[C@@]3(F)[C@@H](O)C[C@]2(C)[C@H]1C(=O)CO` the “activity change, negative = inhibition” value was -4.76% (inactive).
For `NC[C@H]1O[C@H](O[C@H]2[C@H](O[C@@H]3O[C@H](CO)[C@@H](O)[C@H]3O)C(O)[C@H](N)C[C@@H]2N)[C@H](N)[C@@H](O)[C@@H]1O` (stereo partly specified), the activity change, negative = inhibition was 16.5% [at 9.06 µM] (inactive).
For `CN1[C@@H]2CC[C@H]1CC(OC(=O)c1c[nH]c3ccccc13)C2` (stereo partly specified), the “activity change, negative = inhibition” value was 6.21% (inactive).
With `CC(=O)N(O)CCCCCNC(=O)CCC(=O)N(O)CCCCCNC(=O)CCC(=O)N(O)CCCCCN` the “activity change, negative = inhibition” value was -5.45% (inactive).
In the case of `CC1(C)O[C@@H]2[C@@H](CO[C@@]3(COS(N)(=O)=O)OC(C)(C)O[C@@H]23)O1`, the “activity change, negative = inhibition” value is reported as 1.12% (inactive).
In the case of `CCOc1ccc(Cc2nccc3cc(OCC)c(OCC)cc23)cc1OCC`, the “activity change, negative = inhibition” value is reported as 7.48% (inactive).
With `CN1CCC[C@@H]1c1cccnc1` the “activity change, negative = inhibition” value was 7.59% (inactive).
With `Oc1c(I)cc(I)c2cccnc12` the “activity change, negative = inhibition” value was -19.4% (inactive).
With `CC(O)(P(=O)(O)O)P(=O)(O)O` the “activity change, negative = inhibition” value was 8.7% (inactive).
In the case of `CCn1cc(C(=O)O)c(=O)c2cnc(N3CCCC3)nc21`, the activity change, negative = inhibition is reported as -4.24% [at 9.06 µM] (inactive).
With `COC(=O)[C@H]1[C@H]2C[C@H]3c4[nH]c5ccccc5c4CCN3C[C@H]2CC[C@@H]1O` the “activity change, negative = inhibition” value was 13.3% (inactive).
For `COc1ccc(OC)c(C(O)CNC(=O)CN)c1` (stereo unspecified), the “activity change, negative = inhibition” value was 26.2% (inactive).
In the case of `CN(C)CC/C=C1\c2ccccc2Sc2ccc(Cl)cc21`, the “activity change, negative = inhibition” value is reported as 18.7% (inactive).
In the case of `N[C@H](Cc1c[nH]c2ccccc12)C(=O)O`, the “activity change, negative = inhibition” value is reported as 67.5% (inactive).
In the case of `COc1cc2c(cc1OC)[C@@H]1CC(=O)[C@@H](CC(C)C)CN1CC2`, the “activity change, negative = inhibition” value is reported as -4.26% (inactive).
With `NC(CS)C(=O)O` (stereo unspecified) the “activity change, negative = inhibition” value was 0.0809% (inactive).
In the case of `CC(C)(C)CC(C)(C)c1ccc(OCCOCC[N+](C)(C)Cc2ccccc2)cc1`, the “activity change, negative = inhibition” value is reported as -9.55% (inactive).
With `COC(=O)[C@@H]1CC2=CC(=O)CC[C@]2(C)[C@@]23O[C@@H]2C[C@@]2(C)[C@@H](CC[C@@]24CCC(=O)O4)[C@H]13` the “activity change, negative = inhibition” value was 22.8% (inactive).
With `NC(=O)C(=O)N/N=C/c1ccc([N+](=O)[O-])o1` the “activity change, negative = inhibition” value was -26.3% (inactive).
In the case of `C=C(CC)C(=O)c1ccc(OCC(=O)O)c(Cl)c1Cl`, the “activity change, negative = inhibition” value is reported as -1.25% (inactive).
With `Oc1cc(O)c2c(c1)O[C@H](c1ccc(O)c(O)c1)[C@H](O)C2` the “activity change, negative = inhibition” value was -13.2% (inactive).
With `O=C1[C@H]2CCCC[C@H]2C(=O)N1CCCCN1CCN(c2nsc3ccccc23)CC1` the “activity change, negative = inhibition” value was 8.91% (inactive).
For `CC1(C)O[C@@H]2C[C@H]3[C@@H]4C[C@H](F)C5=CC(=O)CC[C@]5(C)[C@H]4[C@@H](O)C[C@]3(C)[C@]2(C(=O)CO)O1`, the “activity change, negative = inhibition” value was 9.55% (inactive).
For `OC(CCN1CCCCC1)(c1ccccc1)c1ccccc1`, the “activity change, negative = inhibition” value was -7.17% (inactive).
In the case of `NC(=NCCCCCCN=C(N)/N=C(\N)Nc1ccc(Cl)cc1)/N=C(\N)Nc1ccc(Cl)cc1`, the “activity change, negative = inhibition” value is reported as 0.429% (inactive).
For `CC(=O)OCC(=O)[C@@]1(O)CC[C@H]2[C@@H]3CCC4=CC(=O)C=C[C@]4(C)[C@H]3[C@@H](O)C[C@@]21C`, the “activity change, negative = inhibition” value was -4.1% (inactive).
In the case of `CC(C)COC(=O)c1ccc(N)cc1`, the “activity change, negative = inhibition” value is reported as -6.01% (inactive).
In the case of `Nc1ccc(C(=O)Nc2ccccc2N)cc1`, the “activity change, negative = inhibition” value is reported as -2.73% (inactive).
